Test results taken from PubChem BioAssay AID1159580 (chemical genetic matrix, 2015).
“And” between values parts separate entries of the source, which are not always exact repeats. Equal values may be shown once. About 2,000 (36%) of roughly 5,500 compounds were called active. About 18% were inconclusive and are not listed. Rule as the data show it: active = normalized growth mostly below about 0.91 (no sharp cut-off); inconclusive = no clear call, values can overlap the other calls; inactive = mostly above about 0.92. This is one part of the list.

Assay: chemical genetic growth profiling, strain panel (AID 1159580);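 also: tested at 20 µM; growth read once vehicle control cultures reached saturation at 30 °C; 1 = growth at the plate median or of vehicle wells; lower values mean less growth of the strain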
Conditions: S. cerevisiae deletion strains, growth OD

Measured: normalized growth

CCCCOc1ccc(CC(=O)NO)cc1
inactive: locus YAL021C, strain ccr4, hits give low values 0.987 | locus YAL026C, strain drs2, hits give low values 0.983 | locus YAL030W, strain snc1, hits give low values 1 | locus YBL061C, strain skt5, hits give low values 0.996 | locus YBR009C, strain hhf1, hits give low values 0.953 | locus YBR021W, strain FUR4, hits give low values 1.02 | locus YBR023C, strain chs3, hits give low values 0.993 | locus YBR171W, strain sec66, hits give low values 0.98 | locus YBR229C, strain ROT2, hits give low values 1 | locus YBR231C, strain swc5, hits give low values 0.988 | locus YBR279W, strain paf1, hits give low values 1 | locus YCL011C, strain gbp2, hits give low values 0.99 | locus YCL016C, strain dcc1, hits give low values 0.967 | locus YCL029C, strain bik1, hits give low values 1 | locus YCL061C, strain MRC1, hits give low values 1.01 | locus YCL069W, strain vba3, hits give low values 0.973 | locus YCR088W, strain abp1, hits give low values 1 | locus YDL005C, strain med2, hits give low values 0.994 | locus YDL035C, strain GPR1, hits give low values 0.977 | locus YDL040C, strain nat1, hits give low values 0.998 | locus YDL074C, strain BRE1, hits give low values 0.964 | locus YDL101C, strain DUN1, hits give low values 0.99 | locus YDL134C, strain PPH21, hits give low values 0.965 | locus YDL185W, strain tfp1, hits give low values 1 | locus YDL192W, strain arf1, hits give low values 1.01 | locus YDR001C, strain nth1, hits give low values 0.991 | locus YDR069C, strain doa4, hits give low values 1 | locus YDR101C, strain arx1, hits give low values 0.988 | locus YDR137W, strain rgp1, hits give low values 0.857 | locus YDR150W, strain NUM1, hits give low values 0.992 | locus YDR159W, strain sac3, hits give low values 0.96 | locus YDR162C, strain NBP2, hits give low values 0.99 | locus YDR195W, strain ref2 0.94 | locus YDR297W, strain sur2, hits give low values 0.992 | locus YDR318W, strain mcm21, hits give low values 1.01 | locus YDR334W, strain swr1, hits give low values 1.02 | locus YDR335W, strain msn5, hits give low values 1.01 | locus YDR388W, hits give low values 1 | locus YDR392W, strain spt3, hits give low values 0.935 | locus YDR502C, strain sam2, hits give low values 0.997 | locus YEL003W, strain gim4, hits give low values 0.97 | locus YEL037C, strain rad23, hits give low values 0.993 | locus YEL061C, strain CIN8 (second series), hits give low values 0.994 | locus YEL061C, strain CIN8, hits give low values 0.996 | locus YER015W, strain faa2, hits give low values 1 | locus YER016W, strain bim1, hits give low values 0.997 | locus YER110C, hits give low values 1.02 | locus YER111C, strain swi4, hits give low values 0.996 | locus YER155C, strain BEM2 (second series), hits give low values 0.939 | locus YER155C, strain BEM2, hits give low values 0.994 | locus YER167W, strain BCK2, hits give low values 0.989 | locus YFR010W, strain ubp6, hits give low values 0.999 | locus YGL078C, strain dbp3, hits give low values 1 | locus YGL086W, strain mad1, hits give low values 1 | locus YGL167C, strain pmr1, hits give low values 1.01 | locus YGL173C, strain kem1, hits give low values 1.02 | locus YGL227W, strain vid30, hits give low values 0.993 | locus YGL240W, strain doc1, hits give low values 0.997 | locus YGL248W, strain PDE1, hits give low values 0.965 | locus YGL253W, strain hxk2, hits give low values 0.975 | locus YGR078C, strain PAC10, hits give low values 0.957 | locus YGR135W, strain pre9, hits give low values 1 | locus YGR229C, strain SMI1, hits give low values 0.916 | locus YGR252W, strain gcn5, hits give low values 0.878 | locus YHR013C, strain ard1, hits give low values 0.978 | locus YHR027C, strain rpn1, hits give low values 1.01 | locus YHR030C, strain SLT2, hits give low values 0.994 and 1.05 | locus YHR079C, strain IRE1 (second series), hits give low values 1.01 | locus YHR079C, strain IRE1, hits give low values 1 | locus YHR094C, strain hxt1, hits give low values 1 | locus YHR129C, strain ARP1, hits give low values 0.994 | locus YHR142W, strain chs7, hits give low values 0.961 | locus YHR200W, strain rpn10, hits give low values 1.01 | locus YIL066C, strain RNR3, hits give low values 0.915 | locus YIL073C, strain SPO22, hits give low values 0.974 | locus YIL125W, strain kgd1, hits give low values 0.997 | locus YIR030C, strain dcg1, hits give low values 1 | locus YJL092W, strain hpr5, hits give low values 0.997 | locus YJL095W, strain BCK1 (second series), hits give low values 1 | locus YJL095W, strain BCK1, hits give low values 0.959 and 1.01 | locus YJL115W, strain asf1, hits give low values 1 | locus YJL129C, strain trk1, hits give low values 0.966 | locus YJL134W, strain LCB3, hits give low values 0.996 | locus YJL154C, strain vps35, hits give low values 0.997 | locus YJL164C, strain tpk1, hits give low values 0.985 | locus YJL166W, strain qcr8, hits give low values 0.922 | locus YJL168C, strain set2, hits give low values 1 | locus YJL187C, strain SWE1 (second series), hits give low values 0.991
